Reference: PubChem BioAssay (Tox21)
Results filed as inconclusive are left out. Calls of active or inactive are those of the source. Unless noted, calls come from the whole dose curve.

Experiments:
[1] = target: Peroxisome proliferator-activated receptor delta (Homo sapiens) (UniProt Q03181); assay: qHTS assay to identify small molecule agonists of the peroxisome proliferator-activated receptor delta (PPARd) signaling pathway (AID 743212); note: % is set by controls: 0 for no effect and ±100 for the full control effect
Procedure, shortened: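 HEK293H PPARd-bla cells; 5 h preincubation 37 C/5% CO2; compound (DMSO) 37 C; LiveBLAzer B/G FRET substrate 2 h RT; fluorescence intensity.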

[2] = qHTS assay to identify small molecule antagonists of the peroxisome proliferator-activated receptor delta (PPARd) signaling pathway - cell viability counter screen (AID 743213; active = well fitted curve in the direction sought with a large enough effect in the repeat runs; an effect the other way counts as inactive or inconclusive; note: % is set by controls: 0 for no effect and ±100 for the full control effect; nearly all actives have a fitted effect of over 50% in size)
Procedure, shortened: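 Agonist-stimulated (L165041, 300 nM final) HEK293H PPARd UAS-bla cells are exposed to compounds for 17 h at 37 C, and ATP-based luminescence (CellTiter-Glo) from the same wells reports cytotoxicity.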

[3] = target: Peroxisome proliferator-activated receptor delta (Homo sapiens) (UniProt Q03181); assay: qHTS assay to identify small molecule antagonists of the peroxisome proliferator-activated receptor delta (PPARd) signaling pathway (AID 743215; active = well fitted inhibition curve with a large enough effect in the signal ratio in the repeat runs, not every such curve was filed as active; the % refers to the signal ratio; note: series mostly up to about 62 µM; % is set by controls: 0 for no effect and ±100 for the full control effect)
Procedure, shortened: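 PPARd UAS-bla HEK293H cells were pre-incubated 5 h at 37 C, then given test compounds in DMSO plus agonist L165041 (300 nM final). After 17 h at 37 C, beta-lactamase FRET substrate was added; fluorescence read after 2 h at room temperature.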

[4] = qHTS assay to identify small molecule agonists of the farnesoid-X-receptor (FXR) signaling pathway - cell viability counter screen (AID 743218; active = well fitted curve in the direction sought with a large enough effect in the repeat runs; an effect the other way counts as inactive or inconclusive; note: % is set by controls: 0 for no effect and ±100 for the full control effect; nearly all actives have a fitted effect of over 45% in size)
Procedure, shortened: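 FXR-UAS-bla HEK 293T cells, plated 5 h at 37 C, were exposed to compounds for 16 h at 37 C. CellTiter-Glo was then added to the same wells as the bla readout; luminescence read after 30 min at room temperature.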

[5] = qHTS assay to identify small molecule antagonists of the farnesoid-X-receptor (FXR) signaling pathway - cell viability counter screen (AID 743221; active = well fitted cell-killing curve with a large enough effect in the repeat runs, not every such curve was filed as active; note: % is set by controls: 0 for no effect and ±100 for the full control effect; nearly all actives have a fitted effect of over 50% in size)
Procedure, shortened: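 HEK 293T FXR-bla cells, 5 h pre-incubation; compound + CDCA 50 uM final, 16 h, 37 C; beta-lactamase FRET read first, then CellTiter-Glo luminescence, 30 min RT.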

[6] = target: Vitamin D3 receptor (Homo sapiens) (UniProt P11473); assay: qHTS assay to identify small molecule agonists of the vitamin D receptor (VDR) signaling pathway (AID 743222); note: % is set by controls: 0 for no effect and ±100 for the full control effect
Procedure, shortened: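 VDR-bla cells were plated 4 h at 37C/5% CO2, then exposed to compounds in DMSO for 16 h. After LiveBLAzer B/G FRET substrate addition and 2 h at room temperature, beta-lactamase reporter fluorescence was read.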

[7] = qHTS assay to identify small molecule agonists of the NFkB signaling pathway - cell viability counter screen (AID 1159515); note: series mostly up to about 61 µM; % is set by controls: 0 for no effect and ±100 for the full control effect; nearly all actives have a fitted effect of over 55% in size
Procedure, shortened: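 NFkB-bla ME-180 cells, 2,000/well, were plated overnight at 37 C, 5% CO2, then exposed to compounds in DMSO for 5 hr. After the bla FRET read, CellTiter-Glo was added to the same wells; luminescence was read after 30 min at room temperature.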

[8] = qHTS assay to identify small molecule agonists of the endoplasmic reticulum stress response signaling pathway (AID 1159516; active = well fitted activation curve with a large enough effect in the signal ratio in the repeat runs, not every such curve was filed as active; the % refers to the signal ratio; note: % is set by controls: 0 for no effect and ±100 for the full control effect)
Procedure, shortened: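 CellSensor ESRE-bla HeLa cells, carrying a beta-lactamase reporter driven by the ER stress response element, were plated overnight and exposed to compounds for 5 hr at 37 C. Reporter activity was read as FRET substrate fluorescence after 2 hr at room temperature.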

[9] = qHTS assay to identify small molecule agonists of the endoplasmic reticulum stress response signaling pathway - cell viability counter screen (AID 1159517); note: series mostly up to about 61 µM; % is set by controls: 0 for no effect and ±100 for the full control effect; nearly all actives have a fitted effect of over 50% in size
Procedure, shortened: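 HeLa cells carrying an ESRE-driven beta-lactamase reporter receive compound for 5 hr at 37 C. Cell viability is then gauged with CellTiter-Glo by luminescence, 30 min at room temperature.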

[10] = target: Nuclear receptor ROR-gamma (Homo sapiens) (UniProt P51449); assay: qHTS assay to identify small molecule antagonists of the retinoid-related orphan receptor gamma (ROR-gamma) signaling pathway (AID 1159521; active = well fitted curve in the direction sought with a large enough effect in the repeat runs; an effect the other way counts as inactive or inconclusive;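 note: CHO cells with doxycycline inducible ROR-gamma driving an RORE luciferase reporter; top concentration of the series differs between compounds; % is set by controls: 0 for no effect and ±100 for the full control effect; nearly all actives have a fitted effect of over 50% in size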)
Procedure, shortened: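 Luminescence readout (ONE-Glo, 30 min RT) after 16 h doxycycline induction; loss of signal scored as antagonism. CHO cells with TET-inducible RORγ and RORE-LUC reporter; compounds added 2 h before 1 uM final doxycycline.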

[11] = qHTS assay to identify small molecule agonists of the AP-1 signaling pathway - cell viability counter screen (AID 1159525); note: nearly all actives have a fitted effect of over 55% in size
Procedure, shortened: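 Luminescent ATP readout (Cell Titer Glo, 30 min RT), normalised to DMSO and tetra n-octyl ammonium bromide controls. Cells were ME-180 AP-1-bla in 0.5% dialyzed FBS Opti-MEM, with a 5 h, 37 °C compound exposure.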

[12] = qHTS assay to identify small molecule agonists of the AP-1 signaling pathway (AID 1159526); note: % is set by controls: 0 for no effect and ±100 for the full control effect
[13] = target: Retinoic acid receptor RXR-alpha (Homo sapiens) (UniProt P19793); assay: qHTS assay to identify small molecule agonists of the RXR signaling pathway (AID 1159527); note: % is set by controls: 0 for no effect and ±100 for the full control effect; nearly all actives have a fitted effect of over 35% in size
Procedure, shortened: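 Agonist mode; 9-cis retinoic acid positive control. HEK 293T UAS-bla reporter cells, 2% charcoal-stripped FBS, 16 hr compound exposure at 37 C/5% CO2. LiveBLAzer B/G FRET substrate 2 hr RT; ex 405, em 460/530 nm.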

[14] = qHTS assay to identify small molecule agonists of the RXR signaling pathway - cell viability counter screen (AID 1159529; active = well fitted curve in the direction sought with a large enough effect in the repeat runs; an effect the other way counts as inactive or inconclusive)
Procedure, shortened: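 Luminescence from CellTiter-Glo (30 min, RT) measured viability in the same wells as the beta-lactamase reporter readout. Cells: GeneBLAzer RXR-alpha HEK 293T, 2% charcoal-stripped FBS. Compound exposure 16 hr, 37 C.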

[15] = target: Vitamin D3 receptor (Homo sapiens) (UniProt P11473); assay: qHTS assay to identify small molecule antagonists of the vitamin D receptor (VDR) signaling pathway (AID 743223; active = well fitted inhibition curve with a large enough effect in the signal ratio in the repeat runs, not every such curve was filed as active; the % refers to the signal ratio; note: % is set by controls: 0 for no effect and ±100 for the full control effect)
Procedure, shortened: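 Beta-lactamase reporter read-out: FRET substrate fluorescence after 2 h at room temperature, following 16 h exposure of VDR-bla cells to test compound plus 3 nM (final) 1alpha,25-dihydroxyvitamin D3 agonist at 37C.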

[16] = qHTS assay to identify small molecule antagonists of the vitamin D receptor (VDR) signaling pathway - cell viability counter screen (AID 743225; active = well fitted curve in the direction sought with a large enough effect in the repeat runs; an effect the other way counts as inactive or inconclusive)
Procedure, shortened: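 Viability counter screen run in the same wells as the beta-lactamase reporter assay: HEK 293T VDR-UAS-bla cells, 16 h compound exposure at 37C with 3 nM (final) 1-alpha,25-dihydroxyvitamin D3. CellTiter-Glo luminescence, 30 min, room temperature.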

[17] = qHTS assay to identify small molecule agonists of the vitamin D receptor (VDR) signaling pathway - cell viability counter screen (AID 743224; active = well fitted curve in the direction sought with a large enough effect in the repeat runs; an effect the other way counts as inactive or inconclusive)
Procedure, shortened: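 VDR-bla cells were preincubated 4 h at 37C/5% CO2, then exposed to compounds for 16 h. After the 2 h room-temperature bla FRET read, CellTiter-Glo was added to the same wells and luminescence read after 30 min.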

[18] = target: Bile acid receptor (Homo sapiens) (UniProt Q96RI1); assay: qHTS assay to identify small molecule antagonists of the farnesoid-X-receptor (FXR) signaling pathway (AID 743217; active = well fitted inhibition curve with a large enough effect in the signal ratio in the repeat runs, not every such curve was filed as active; the % refers to the signal ratio; note: % is set by controls: 0 for no effect and ±100 for the full control effect)
Procedure, shortened: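 FXR-UAS-bla HEK 293T cells pre-incubated 5 h at 37 °C, then exposed to compounds with chenodeoxycholic acid (50 uM final) for 16 h at 37 °C. Beta-lactamase reporter read by LiveBLAzer B/G FRET substrate fluorescence after 2 h at room temperature.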

[19] = target: Bile acid receptor (Homo sapiens) (UniProt Q96RI1); assay: qHTS assay to identify small molecule agonists of the farnesoid-X-receptor (FXR) signaling pathway (AID 743220; active = well fitted activation curve with a large enough effect in the signal ratio in the repeat runs, not every such curve was filed as active; the % refers to the signal ratio; note: % is set by controls: 0 for no effect and ±100 for the full control effect)
Procedure, shortened: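 Beta-lactamase reporter under UAS control in GeneBLAzer FXR HEK 293T cells (5000/well) measured with LiveBLAzer FRET substrate after 2 h at room temperature. Compound exposure lasted 16 h at 37C.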

[20] = qHTS assay to identify small molecule antagonists of the retinoid-related orphan receptor gamma (ROR-gamma) signaling pathway - cell viability counter screen (AID 1159520; active = well fitted curve in the direction sought with a large enough effect in the repeat runs; an effect the other way counts as inactive or inconclusive)
Procedure, shortened: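 Cytotoxicity was read from cellular ATP (CellTiter-Glo luminescence) after 16 hr at 37 C with 1 uM doxycycline induction. The inducer was added 2 hr after compound transfer to Tet-on ROR gamma CHO cells.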

Retinoic acid receptor RXR-alpha (Homo sapiens), sequence (P19793 whole entry, looked up): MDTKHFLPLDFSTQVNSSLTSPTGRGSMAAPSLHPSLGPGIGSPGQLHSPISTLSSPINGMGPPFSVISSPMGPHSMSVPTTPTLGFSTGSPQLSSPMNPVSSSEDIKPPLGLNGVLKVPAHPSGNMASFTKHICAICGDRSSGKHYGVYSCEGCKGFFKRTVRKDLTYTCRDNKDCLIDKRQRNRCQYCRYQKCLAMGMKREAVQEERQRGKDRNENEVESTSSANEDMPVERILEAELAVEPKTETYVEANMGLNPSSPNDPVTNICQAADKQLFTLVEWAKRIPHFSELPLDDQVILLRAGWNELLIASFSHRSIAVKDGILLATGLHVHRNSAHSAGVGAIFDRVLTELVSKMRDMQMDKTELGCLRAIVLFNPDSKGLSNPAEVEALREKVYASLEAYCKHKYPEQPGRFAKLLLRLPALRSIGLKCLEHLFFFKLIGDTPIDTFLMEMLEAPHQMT
Peroxisome proliferator-activated receptor delta (Homo sapiens), sequence (Q03181 whole entry, looked up): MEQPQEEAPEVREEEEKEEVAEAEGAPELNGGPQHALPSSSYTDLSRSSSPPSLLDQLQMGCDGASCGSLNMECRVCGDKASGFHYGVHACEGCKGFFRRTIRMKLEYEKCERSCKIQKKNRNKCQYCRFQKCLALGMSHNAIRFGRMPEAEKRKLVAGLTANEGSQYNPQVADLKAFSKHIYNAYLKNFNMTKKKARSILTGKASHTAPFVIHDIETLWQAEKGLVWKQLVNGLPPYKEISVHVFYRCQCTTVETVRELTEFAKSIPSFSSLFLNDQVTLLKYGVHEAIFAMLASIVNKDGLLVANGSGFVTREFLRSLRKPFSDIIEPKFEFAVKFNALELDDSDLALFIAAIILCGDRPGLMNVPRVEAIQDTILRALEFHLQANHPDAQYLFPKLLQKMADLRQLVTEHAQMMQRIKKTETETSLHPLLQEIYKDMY
Vitamin D3 receptor (Homo sapiens), sequence (P11473 whole entry, looked up): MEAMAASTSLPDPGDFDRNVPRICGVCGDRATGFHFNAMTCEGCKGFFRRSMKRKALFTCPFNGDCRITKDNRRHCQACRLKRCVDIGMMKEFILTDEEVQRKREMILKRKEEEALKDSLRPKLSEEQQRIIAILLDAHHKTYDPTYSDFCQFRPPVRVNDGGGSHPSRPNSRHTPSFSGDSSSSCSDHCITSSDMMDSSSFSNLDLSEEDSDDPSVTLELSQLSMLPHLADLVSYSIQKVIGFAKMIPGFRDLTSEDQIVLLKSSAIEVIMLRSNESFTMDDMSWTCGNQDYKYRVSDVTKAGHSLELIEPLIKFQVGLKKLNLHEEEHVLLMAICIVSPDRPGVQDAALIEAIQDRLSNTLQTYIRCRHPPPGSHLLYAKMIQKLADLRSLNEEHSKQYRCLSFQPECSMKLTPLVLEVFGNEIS
Bile acid receptor (Homo sapiens), sequence (Q96RI1 whole entry, looked up): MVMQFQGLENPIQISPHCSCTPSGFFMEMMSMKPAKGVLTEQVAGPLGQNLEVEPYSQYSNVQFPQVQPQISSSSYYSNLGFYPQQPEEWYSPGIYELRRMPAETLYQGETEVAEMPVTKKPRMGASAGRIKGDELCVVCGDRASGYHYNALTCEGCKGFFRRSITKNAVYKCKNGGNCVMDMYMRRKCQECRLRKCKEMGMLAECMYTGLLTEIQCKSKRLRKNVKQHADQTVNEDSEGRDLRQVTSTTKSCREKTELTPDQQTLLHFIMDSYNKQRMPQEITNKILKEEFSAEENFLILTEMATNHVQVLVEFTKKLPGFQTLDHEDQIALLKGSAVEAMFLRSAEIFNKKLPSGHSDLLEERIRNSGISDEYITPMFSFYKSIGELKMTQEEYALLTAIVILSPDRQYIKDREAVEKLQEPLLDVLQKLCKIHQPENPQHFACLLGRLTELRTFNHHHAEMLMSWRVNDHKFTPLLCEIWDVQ

CCCCN(CCCC)CCCCCCN(CCCC)CCCC
inactive: outcome [1] | outcome [2] | outcome [3] | outcome [4] | outcome [5] | outcome [6] | outcome [7] | Potency [8] | outcome [9] | outcome [10] | outcome [11] | Potency [12] | Potency [13] | Potency [14]

Cc1ccc(NC(N)=O)cc1
inactive: outcome [1] | outcome [3] | outcome [4] | outcome [5] | outcome [6] | outcome [15] | outcome [16] | outcome [7] | Potency [8] | outcome [9] | outcome [10] | outcome [11] | Potency [12] | Potency [13] | Potency [14]

CC(C)(C)c1ccc(N)cc1
inactive: outcome [1] | outcome [2] | outcome [3] | outcome [6] | outcome [17] | outcome [16] | outcome [7] | Potency [8] | outcome [9] | outcome [10] | outcome [11] | Potency [12] | Potency [13] | Potency [14]

O=C(c1ccccc1)c1cccc(O)c1
inactive: outcome [1] | outcome [2] | outcome [4] | outcome [5] | outcome [6] | outcome [15] | outcome [17] | outcome [16] | outcome [7] | Potency [8] | outcome [9] | outcome [10] | outcome [11] | Potency [12] | Potency [13] | Potency [14]

O=S(=O)(O)c1ccc(Cl)cc1
inactive: outcome [1] | outcome [2] | outcome [3] | outcome [18] | outcome [4] | outcome [19] | outcome [5] | outcome [6] | outcome [15] | outcome [7] | Potency [8] | outcome [9] | outcome [10] | outcome [11] | Potency [12] | Potency [13] | Potency [14]

CCCCCCCCCCCCCCCC(=O)OC
inactive: outcome [1] | outcome [2] | outcome [3] | outcome [18] | outcome [4] | outcome [19] | outcome [5] | outcome [6] | outcome [15] | outcome [17] | outcome [7] | Potency [8] | activity, negative = cytotoxicity [20] 1.29% [at 19 µM] | activity change, negative = inhibition [10] 7.03% [at 19 µM] | viability change, negative = cytotoxic [11] -12.9% [at 15.8 µM] | activation [12] 17.1% [at 15.8 µM] | activation [13] -1.09% [at 15.8 µM] | activity change, negative = cytotoxicity [14] -3.67% [at 15.8 µM]

N=C(N)N
inactive: outcome [1] | outcome [2] | outcome [3] | outcome [4] | outcome [5] | outcome [16] | outcome [7] | Potency [8] | outcome [9] | outcome [20] | outcome [10] | Potency [12] | Potency [13]

CCN(CC)CC(=O)Oc1ccc(NC(C)=O)cc1
inactive: outcome [1] | outcome [2] | outcome [3] | outcome [18] | outcome [4] | outcome [19] | outcome [5] | outcome [6] | outcome [17] | outcome [16] | outcome [7] | Potency [8] | outcome [9] | outcome [10] | Potency [12] | Potency [13] | Potency [14]

O=C(O)P(=O)(O)O
inactive: outcome [1] | outcome [2] | outcome [3] | outcome [18] | outcome [4] | outcome [19] | outcome [5] | outcome [6] | outcome [15] | outcome [16] | outcome [7] | Potency [8] | outcome [9] | outcome [10] | outcome [11] | Potency [12] | Potency [13] | Potency [14]

CN1CCN(C(=O)C2CCCCC2)CC1
inactive: outcome [1] | outcome [2] | outcome [3] | outcome [18] | outcome [4] | outcome [19] | outcome [5] | outcome [6] | outcome [15] | outcome [16] | outcome [7] | Potency [8] | outcome [9] | outcome [10] | outcome [11] | Potency [12] | Potency [13] | Potency [14]

CC(C)OC(=O)C(C(=O)OC(C)C)=C1SC=CS1
inactive: outcome [1] | outcome [2] | outcome [3] | outcome [4] | outcome [5] | outcome [6] | outcome [15] | outcome [16] | outcome [7] | Potency [8] | outcome [9] | outcome [20] | outcome [10] | Potency [12] | Potency [13]

CNC(=O)c1c(I)c(NC(C)=O)c(I)c(C(=O)O)c1I
inactive: outcome [1] | outcome [2] | outcome [3] | outcome [4] | outcome [5] | outcome [17] | outcome [7] | Potency [8] | outcome [9] | outcome [10] | outcome [11] | Potency [12] | Potency [13]

CCCCCC(=O)CC
inactive: outcome [1] | outcome [2] | outcome [18] | outcome [4] | outcome [19] | outcome [5] | outcome [6] | outcome [15] | outcome [16] | outcome [7] | Potency [8] | outcome [9] | outcome [10] | outcome [11] | Potency [12] | Potency [13] | Potency [14]

COC(C)(C)CC(C)=O
inactive: outcome [1] | outcome [3] | outcome [18] | outcome [4] | outcome [19] | outcome [5] | outcome [6] | outcome [17] | outcome [16] | outcome [7] | Potency [8] | outcome [9] | outcome [10] | outcome [11] | Potency [12] | Potency [13] | Potency [14]

Nc1cc(S(=O)(=O)O)ccc1O
inactive: outcome [1] | outcome [2] | outcome [3] | outcome [4] | outcome [5] | outcome [6] | outcome [15] | outcome [17] | outcome [16] | outcome [7] | Potency [8] | outcome [9] | outcome [10] | outcome [11] | Potency [12] | Potency [13] | Potency [14]

CC(=O)c1c(C)cc(C(C)(C)C)cc1C
inactive: outcome [1] | outcome [2] | outcome [3] | outcome [4] | outcome [5] | outcome [6] | outcome [15] | outcome [17] | outcome [16] | outcome [7] | Potency [8] | outcome [9] | outcome [10] | outcome [11] | Potency [12] | Potency [13]

CC(CC(=O)Cl)CC(C)(C)C (stereo not drawn)
inactive: outcome [2] | outcome [4] | outcome [6] | outcome [17] | outcome [16] | outcome [7] | Potency [8] | outcome [9] | outcome [10] | outcome [11] | Potency [12] | Potency [13] | Potency [14]
